Data taken from PubChem BioAssay (NCATS).
“And” between values parts separate entries of the source, which are not always exact repeats. Equal values may be shown once. Results filed as inconclusive are left out. The source made the active and inactive calls. Unless noted, the call rests on the fitted dose curve; in most records, active means well fitted curve in the direction sought with a large enough effect; inconclusive means small, poorly fitted or top-dose-only effect, or another doubt; inactive means no such curve, though single readings can be large; an effect the other way counts as inactive or inconclusive.

Key:
[1] = molecular target: Cellular tumor antigen p53 (Homo sapiens) (UniProt P04637); test: Primary qHTS for small molecule compounds that upregulate eGFP-tagged delta133p53alpha (in N-terminal) cells. (AID 2060322); conditions: NCI-H358 eGFP-delta133p53alpha fluorescence, 24 h; activation: hits give high values; further: nearly all actives have a fitted effect of over 75% in size; further: potency means the concentration at half of the fitted maximal effect;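 on activation: cells pre-induced with doxycycline then dosed without doxycycline; series mostly up to about 56 µM; 0% = DMSO vehicle and 100% = reference activator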
Chain of Cellular tumor antigen p53 (Homo sapiens) (P04637 whole entry, looked up): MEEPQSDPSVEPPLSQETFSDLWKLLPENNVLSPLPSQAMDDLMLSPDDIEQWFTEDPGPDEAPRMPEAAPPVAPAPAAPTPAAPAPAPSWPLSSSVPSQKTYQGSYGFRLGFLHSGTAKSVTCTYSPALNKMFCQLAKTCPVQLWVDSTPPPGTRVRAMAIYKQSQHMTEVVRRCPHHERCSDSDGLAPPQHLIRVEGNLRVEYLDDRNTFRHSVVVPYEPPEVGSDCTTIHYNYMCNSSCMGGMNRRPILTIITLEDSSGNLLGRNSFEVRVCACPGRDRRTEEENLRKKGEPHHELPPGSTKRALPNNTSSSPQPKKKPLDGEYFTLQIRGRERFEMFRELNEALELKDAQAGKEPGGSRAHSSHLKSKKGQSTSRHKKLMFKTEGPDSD
How it was run: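 NCI-H358 cells pre-induced 24 h with 10 ng/ml doxycycline for eGFP-delta133p53alpha, plated dox-free and exposed 24 h at 37C to titrated compounds. Fixed, Hoechst-stained; gated GFP peak intensity by laser scanning cytometry, normalized to DMSO (0%) and 57.5 uM 5-azacytidine (100%).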

[2] = qHTS for Inhibitors of the Aldehyde Dehydrogenase Family (ALDH1A2, ALDH1A3, ALDH2, ALDH3A1) (AID 2061307); further: nearly all actives have a fitted effect of over 50% in size; on activity change, negative = inhibition: on the % scale 0 is the no-effect control and ±100 the full control effect
[3] = molecular target: Aldehyde dehydrogenase, mitochondrial (Homo sapiens) (UniProt P05091); test: qHTS for Inhibitors of the Aldehyde Dehydrogenase Family (ALDH2) Primary screen (AID 2061308); further: nearly all actives have a fitted effect of over 55% in size; further: potency means the concentration at half of the fitted maximal effect;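 on activity change, negative = inhibition: plate controls were vehicle for no effect and reference inhibitor for full effect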
[4] = molecular target: Retinaldehyde dehydrogenase 3 (Homo sapiens) (UniProt P47895); test: qHTS for Inhibitors of the Aldehyde Dehydrogenase Family (ALDH1A3) Validation screen (AID 2061312); further: nearly all actives have a fitted effect of over 45% in size; further: potency means the concentration at half of the fitted maximal effect; on activity change, negative = inhibition: on the % scale 0 is the no-effect control and ±100 the full control effect
[5] = molecular target: Retinal dehydrogenase 2 (Homo sapiens) (UniProt O94788); test: qHTS for Inhibitors of the Aldehyde Dehydrogenase Family (ALDH1A2) Confirmation screens (AID 2061314); further: nearly all actives have a fitted effect of over 65% in size; further: potency means the concentration at half of the fitted maximal effect
[6] = molecular target: Retinaldehyde dehydrogenase 3 (Homo sapiens) (UniProt P47895); test: qHTS for Inhibitors of the Aldehyde Dehydrogenase Family (ALDH1A3) Primary screen (AID 2061315); further: potency means the concentration at half of the fitted maximal effect;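 on activity change, negative = inhibition: plate controls were DMSO vehicle for no effect and reference inhibitor for full effect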
[7] = molecular target: Retinaldehyde dehydrogenase 3 (Homo sapiens) (UniProt P47895); test: qHTS for Inhibitors of the Aldehyde Dehydrogenase Family (ALDH1A3) Confirmatory screens (AID 2061311); further: nearly all actives have a fitted effect of over 60% in size; further: potency means the concentration at half of the fitted maximal effect; on activity change, negative = inhibition: on the % scale 0 is the no-effect control and ±100 the full control effect
[8] = molecular target: Aldehyde dehydrogenase 1A1 (Homo sapiens) (UniProt P00352); test: qHTS for Inhibitors of the Aldehyde Dehydrogenase Family (ALDH1A1) Confirmatory screens (AID 2061316); further: nearly all actives have a fitted effect of over 65% in size; further: potency means the concentration at half of the fitted maximal effect; on activity change, negative = inhibition: on the % scale 0 is the no-effect control and ±100 the full control effect
[9] = BET inhibitor-based combinations targeting novel dependencies in MECOM-rearranged (r) AML: SET-2 cell line (AID 2202231); conditions: SET-2 AML cells viability, CellTiter-Glo luminescence, 48 h; viability: hits give low values, concentration not given here; further: nearly all actives have a fitted effect of over 35% in size; further: potency means the concentration at half of the fitted maximal effect;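 on viability: plate controls were DMSO treated cells for no effect and wells without cells for full effect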
How it was run: (§1)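 500 cells/well; 11-pt dose curve; 48 h, standard incubator; CellTiter-Glo luminescence after 15 min RT; DMSO/empty-well normalization; AUC plus Z-AUC (mean-centered within each line).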

[10] = BET inhibitor-based combinations targeting novel dependencies in MECOM-rearranged (r) AML: MV-4-11 cell line (AID 2202233); further: nearly all actives have a fitted effect of over 45% in size; further: potency means the concentration at half of the fitted maximal effect
How it was run: (§2)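 Cells were plated at 500 per well and exposed to each drug across an 11-point dose range for 48 hr at standard incubator conditions. Viability was read by CellTiter-Glo luminescence, and activity was expressed as AUC and per-cell-line Z-transformed AUC.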

[11] = BET inhibitor-based combinations targeting novel dependencies in MECOM-rearranged (r) AML: HNT-34 cell line (AID 2202234); further: nearly all actives have a fitted effect of over 35% in size; further: potency means the concentration at half of the fitted maximal effect
How it was run: as §2

[12] = BET inhibitor-based combinations targeting novel dependencies in MECOM-rearranged (r) AML: AML-191 cell line (AID 2202236; further: nearly all actives have a fitted effect of over 35% in size; further: potency means the concentration at half of the fitted maximal effect)
How it was run: as §1

[13] = BET inhibitor-based combinations targeting novel dependencies in MECOM-rearranged (r) AML: AML-194 cell line (AID 2202237; further: nearly all actives have a fitted effect of over 40% in size; further: potency means the concentration at half of the fitted maximal effect)
How it was run: as §1

[14] = molecular target: Aldehyde dehydrogenase, mitochondrial (Homo sapiens) (UniProt P05091); test: qHTS for Inhibitors of the Aldehyde Dehydrogenase Family (ALDH2) Confirmatory screens (AID 2061303; active means well fitted inhibition curve with a large enough effect; title and protocol of this record describe different tests; further: on the % scale 0 is the no-effect control and ±100 the full control effect; nearly all actives have a fitted effect of over 45% in size)
[15] = BET inhibitor-based combinations targeting novel dependencies in MECOM-rearranged (r) AML: UCSD-AML1 cell line (AID 2202235);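 further: series mostly up to about 46 µM; plate controls were DMSO vehicle wells for no effect and blank wells for full effect; nearly all actives have a fitted effect of over 40% in size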
How it was run: as §2

[16] = BET inhibitor-based combinations targeting novel dependencies in MECOM-rearranged (r) AML: OCI-AML3 cell line (AID 2202232); conditions: Potency: OCI-AML3 viability; further: potency means the concentration at half of the fitted maximal effect; nearly all actives have a fitted effect of over 35% in size
How it was run: as §1

Cc1cc(C)c2c(c1)C(N(Cc1cc(C(F)(F)F)cc(C(F)(F)F)c1)c1nnn(C)n1)CCCN2CC1CCC(C(=O)O)CC1 (stereo not given)
inactive: activation [1] 26.7% | Potency [2] | Potency [3]
active: Potency [4] 2.82 µM | Potency [5] 20.1 µM

Cc1cc(Nc2ccc(NC(=O)c3ccc(Nc4ccnc5ccccc45)cc3)cc2)nc(N)n1
inactive: Potency [2] | Potency [3] | Potency [4] | Potency [6]
active: Potency [1] 10.9 µM

CC(=O)N[C@@H](CC(=O)O)C(=O)N[C@@H](CCC(=O)O)C(=O)N[C@H](C(=O)N[C@@H](CC(=O)O)C(=O)Nc1ccc2c(C)cc(=O)oc2c1)C(C)C
active: Potency [1] 13.5 µM
inactive: Potency [2] | Potency [3] | Potency [6]

CC(O)CCC1C(CO[C@@H]2O[C@H](CO)[C@@H](O)[C@H](O)[C@H]2O)CC(O)CC1(C)C (stereo not given in full)
inactive: activation [1] 5.34% | Potency [2] | Potency [3] | Potency [5]
active: Potency [7] 3.92 µM | Potency [6] 6.31 µM

CC1CC(=O)[C@]2(O)C(C(=O)OCCc3ccc(O)c(O)c3)=CO[C@@H](O[C@@H]3O[C@H](CO)[C@@H](O)[C@H](O)[C@H]3O)[C@H]12 (stereo not given in full)
active: Potency [8] 12.3 µM
inactive: activation [1] 6.87% | Potency [2] | Potency [3] | Potency [5]

C[C@@H]1O[C@@H](O[C@@H]2[C@@H](O)[C@@H](O[C@]3(CO)O[C@H](CO)[C@@H](O)[C@@H]3OC(=O)/C=C/c3ccc(O)cc3)O[C@H](CO)[C@H]2OC(=O)/C=C/c2ccc(O)cc2)[C@H](O)[C@H](O)[C@H]1O[C@@H]1O[C@@H](C)[C@H](O[C@@H]2OC[C@](O)(CO)[C@H]2O)[C@@H](O)[C@H]1O
inactive: activation [1] -2.68% | Potency [2] | Potency [3]

COc1ccc(CNC(=O)Nc2ncc([N+](=O)[O-])s2)cc1
active: Potency [1] 33.8 µM | Potency [2] 3.16 µM | Potency [7] 14.2 µM | Potency [5] 12.7 µM | Potency [9] 26.3 µM | Potency [10] 18.6 µM | Potency [11] 20.9 µM | Potency [12] 23.5 µM | Potency [13] 26.3 µM
inactive: Potency [3] | Potency [6]

C=C1C(O)CCC2(C)CC3(OC)OC(=O)C(C)=C3CC12 (stereo not given)
inactive: activation [1] -6.87% | Potency [14] | Potency [6]

O=C(NCc1ccc(S(=O)(=O)c2cc(F)cc(F)c2)cc1)c1ccc2nccn2c1
inactive: activation [1] 17.2% | Potency [3] | Potency [4] | Potency [5] | Potency [6]
active: Potency [2] 10.1 µM | Potency [8] 11.3 µM

OC[C@H]1O[C@@H](O[C@H]2[C@H](O)[C@@H](CO)O[C@@H](OCc3ccccc3)[C@@H]2O[C@@H]2OC[C@](O)(CO)[C@H]2O)[C@H](O)[C@@H](O)[C@@H]1O
active: Potency [7] 12.3 µM
inactive: activation [1] -11.5% | Potency [2] | Potency [3]

O=C(O)c1ccccc1C(=O)Nc1ccc(-c2ccccc2)cc1
inactive: activation [1] -8.49% and 5.67% | Potency [2] | Potency [3] | activity change, negative = inhibition [7] -21.1% [at 0.0073 µM] | Potency [6] | viability [9] 116% | Potency [10] | Potency [11] | Potency [15] | Potency [12] | Potency [13]
active: Potency [5] 10.1 µM

CCN(Cc1cc(Nc2nc(C)cn3c(-c4cn[nH]c4)cnc23)sn1)C(C)(C)CO
inactive: Potency [2] | Potency [3] | Potency [6]
active: Potency [1] 16.9 µM | Potency [7] 12.7 µM | Potency [5] 31.8 µM

S=C(NCc1ccc2c(c1)OCO2)N1CCN(c2ncnc3c2oc2ccccc23)CC1
active: Potency [2] 1.58 µM | Potency [5] 11.3 µM | Potency [16] 2.95 µM | Potency [10] 16.6 µM
inactive: activation [1] 8.81% and -14.3% | Potency [3] | Potency [4] | Potency [6] | Potency [8] | Potency [15]

CC[C@@H](Nc1c(Nc2cccc(C(=O)N(C)C)c2O)c(=O)c1=O)c1cc(C(C)C)co1
active: Potency [2] 5.62 µM and 7.08 µM
inactive: activation [1] -2.39% | Potency [3] | Potency [4] | Potency [5] | Potency [8]

COCC(=O)NC/C=C/c1ccc2ncnc(Nc3ccc(Oc4ccc(C)nc4)c(C)c3)c2c1
active: Potency [2] 7.12 µM
inactive: activation [1] 0% | Potency [3] | Potency [7] | Potency [5] | Potency [6]

COC(=O)C1=CO[C@@H](O[C@@H]2O[C@H](COC(=O)/C=C/c3cc(OC)c(O)c(OC)c3)[C@@H](O)[C@H](O)[C@H]2O)[C@@H]2C(CO)=CC[C@H]12
inactive: activation [1] -16.8% | Potency [2] | Potency [3]

O=C(Nc1ccc(S(=O)(=O)C(F)(F)F)cc1)C1=CCN(c2ncccc2C(F)(F)F)CC1
inactive: activation [1] -1.91% | Potency [2] | Potency [6]
active: Potency [3] 25.1 µM
